Experimental data published in PubChem BioAssay (EPA / NIEHS).
Records with an inconclusive call do not appear. Active and inactive are the calls of the source. The calls were made as follows: active = hit-call score of the fitted dose curve at least 0.9, where 1 is the maximum; inconclusive = response in the unintended direction; inactive = score below 0.9.

How the values were obtained:
[1] = biological target: Luciferin 4-monooxygenase (Photinus pyralis) (UniProt P08659); assay: CCTE_Simmons_QuantiLum_inhib_2: CCTE's Firefly Luciferase Inhibition Assay, Simmons Lab (AID 2283767);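 as to AC50: potency for inhibitors that lower luciferase luminescence relative to DMSO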
Summary of the method: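 Recombinant firefly luciferase (5 ng/well, 200 mM potassium phosphate with 1 mg/ml BSA) was exposed to 8 concentrations from 5 nM to 87.5 uM (final, 0.5% DMSO) for 30 min at 37C in the dark. Loss of luminescence versus DMSO was read after injecting D-luciferin/ATP-analogue reagent.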

[2] = test system: zebrafish Estrogen Receptor (ESR2B), gene 317733; assay: ATG_zfER2b_XSP1: Attagene TRANS-FACTORIAL Multi-Species (XSP1) HepG2 Assay for zebrafish Estrogen Receptor (ESR2B) (AID 2283773)
Summary of the method: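 HepG2 cells transiently transfected with multiple GAL4-UAS reporter units expressing chimeric zebrafish ER2b-Gal4; 24 h chemical exposure with 3 nM 6-alpha-fluorotestosterone present. Reporter mRNA measured by RT-PCR and capillary electrophoresis; gain of signal fitted versus DMSO.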

[3] = test system: frog Estrogen Receptor (ESR2), gene 100174814; assay: ATG_frER2_XSP1: Attagene TRANS-FACTORIAL Multi-Species (XSP1) HepG2 Assay for frog Estrogen Receptor (ESR2) (AID 2283774)
Summary of the method: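 HepG2 cells transiently transfected with GAL4-UAS multiplexed reporter units expressing chimeric NR-Gal4 proteins; reporter mRNA measured 24 h after dosing by RT-PCR, FAM labeling, HpaI digestion and capillary electrophoresis. Gain-of-signal relative to DMSO; 3 nM 6-alpha-fluorotestosterone present.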

[4] = ACEA_AR_antagonist_AUC_viability: ACEA Biosciences xCELLigence Real-Time Cell Analysis on Androgen Receptor Antagonism for Viability (AID 2283776);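 also: 22Rv1 human prostate cancer cells growing on impedance electrode plates; area under impedance growth curve at 80 h after dosing as viability; hits lower the growth signal relative to DMSO meaning cytotoxicity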
Summary of the method: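 Viability endpoint from label-free cell-index monitoring: 22Rv1 cultures treated with an eight-point 1:4 dilution series starting at 100 uM final, AUC at 80 h fitted against DMSO.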

[5] = test system: frog Estrogen Receptor (ESR1), gene 398734; assay: ATG_frER1_XSP1: Attagene TRANS-FACTORIAL Multi-Species (XSP1) HepG2 Assay for frog Estrogen Receptor (ESR1) (AID 2283777)
Summary of the method: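 Read-out: fluorescent reporter mRNA via RT-PCR, HpaI digestion and capillary electrophoresis, after 24 h chemical exposure of transiently transfected human HepG2 cells expressing exogenous NR-Gal4 chimeras. DMSO served as baseline for positive-direction fitting.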

[6] = test system: zebrafish Estrogen Receptor (ESR2A), gene 317734; assay: ATG_zfER2a_XSP1: Attagene TRANS-FACTORIAL Multi-Species (XSP1) HepG2 Assay for zebrafish Estrogen Receptor (ESR2A) (AID 2283778)
Summary of the method: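 HepG2 cells transiently transfected with multiplexed GAL4-UAS reporter units and chimeric NR-GAL4 receptors; 24 h compound exposure with 3 nM 6-alpha-fluorotestosterone present. Reporter mRNA quantified by RT-PCR and capillary electrophoresis, gain-of-signal fitted relative to DMSO.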

[7] = biological target: chicken Estrogen Receptor (ESR1), ESR1 (gene 396099) (UniProt P06212); assay: ATG_chERa_XSP1: Attagene TRANS-FACTORIAL Multi-Species (XSP1) HepG2 Assay for chicken Estrogen Receptor (ESR1) (AID 2283779)
Summary of the method: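 HepG2 cells transiently transfected with multiplexed GAL4-UAS reporter units expressing chimeric NR-Gal4 proteins; 3 nM 6-alpha-fluorotestosterone present. Reporter mRNA measured 24 h after dosing by RT-PCR, FAM labelling, HpaI digest and capillary electrophoresis; gain of signal versus DMSO.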

[8] = test system: turtle Estrogen Receptor (ESR1), gene 101933533; assay: ATG_trERa_XSP1: Attagene TRANS-FACTORIAL Multi-Species (XSP1) HepG2 Assay for turtle Estrogen Receptor (ESR1) (AID 2283781)
Summary of the method: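 HepG2 cells transiently transfected with GAL4-UAS reporter units and chimeric NR-Gal4 constructs, dosed for 24 h with 3 nM 6-alpha-fluorotestosterone present. Reporter mRNA was quantified by RT-PCR, fluorescent labelling and capillary electrophoresis, with gain of signal fitted relative to DMSO.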

[9] = biological target: Estrogen receptor beta (Homo sapiens) (UniProt Q92731); assay: ATG_hERb_XSP1: Attagene TRANS-FACTORIAL Multi-Species (XSP1) HepG2 Assay for human Estrogen Receptor (ESR2) (AID 2283788)
Summary of the method: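 Read-out: reporter mRNA induction by RT-PCR, HpaI digestion and capillary electrophoresis fluorescence, fitted in positive direction relative to DMSO baseline. Human liver HepG2 cells expressing ERβ-Gal4 fusion, dosed 24 h, medium containing 3 nM 6-alpha-fluorotestosterone.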

[10] = biological target: GAL4 Transcription Factor (Internal Marker), GAL4 (gene 855828) (UniProt P04386); assay: ATG_GAL4_XSP1: Attagene TRANS-FACTORIAL Multi-Species (XSP1) HepG2 Assay for GAL4 Transcription Factor (Internal Marker) (AID 2283789)
Summary of the method: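 HepG2 cells transiently transfected with multiplexed GAL4-UAS reporter units were exposed for 24 h with 3 nM 6-alpha-fluorotestosterone present. Reporter mRNA was quantified by RT-PCR, FAM labelling, HpaI digestion and capillary electrophoresis; background-control readout, gain-of-signal versus DMSO.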

[11] = ATG_M_06_XSP1: Attagene TRANS-FACTORIAL Multi-Species (XSP1) HepG2 Assay for M06 Transcription Factor (Internal Marker) (AID 2283790)
Summary of the method: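 Transfected HepG2 multi-reporter system treated 24 h in the presence of 3 nM 6-alpha-fluorotestosterone. The M06 internal marker transcript was quantified by RT-PCR with capillary electrophoresis as a background control, and gain of signal was scored versus DMSO.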

[12] = ATG_M_61_XSP1: Attagene TRANS-FACTORIAL Multi-Species (XSP1) HepG2 Assay for M61 Transcription Factor (Internal Marker) (AID 2283797)
Summary of the method: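 HepG2 cells transiently transfected with multiplexed GAL4-driven reporter units, dosed 24 h with 3 nM 6-alpha-fluorotestosterone present. Reporter mRNA quantified by RT-PCR, 6-FAM labelling, HpaI digestion and capillary electrophoresis; internal-marker background control, gain of signal versus DMSO.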

[13] = ACEA_ER_AUC_viability: ACEA Biosciences xCELLigence Real-Time Cell Analysis on Estrogen Receptor Agonism for Viability (AID 2283782);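 also: continuous compound exposure with impedance area under curve over 80 h; hit means loss of impedance signal meaning reduced cell growth or viability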
Summary of the method: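 T-47D human breast cells in phenol red-free RPMI1640 with 10% charcoal-stripped FBS were dosed with an 8-point 1:4 dilution series from 100 uM top final concentration, in duplicate. Impedance-based growth was followed for 80 h; AUC analysed versus DMSO.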

[14] = STM_H9_NormalizedViability: Cytotoxicity Assessment at 120 hours in the Stemina devTOX quickPredict H9 human embryonic stem cell (hESC)-based Assay (AID 2283784)
Summary of the method: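 Undifferentiated H9 hESCs kept pluripotent were exposed to compound, with media and chemical replaced every 24h. CellTiter-Fluor protease-substrate fluorescence was background-corrected and normalized per plate to the 0.1% DMSO vehicle; signal loss indicates reduced viability.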

[15] = ArunA_NOG_NucleusCount: ArunA Biomedical's Neurite Outgrowth (NOG) Assay for Nucleus Count (AID 2283756)
Summary of the method: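 Human H9-derived differentiated neurons were exposed for 48 h right after seeding. Hoechst-stained nuclei gated by size and intensity were counted by automated high-content imaging as viable neurons. Loss of signal vs DMSO.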

Measured: AC50

Chain of Luciferin 4-monooxygenase (Photinus pyralis) (P08659 whole entry, looked up): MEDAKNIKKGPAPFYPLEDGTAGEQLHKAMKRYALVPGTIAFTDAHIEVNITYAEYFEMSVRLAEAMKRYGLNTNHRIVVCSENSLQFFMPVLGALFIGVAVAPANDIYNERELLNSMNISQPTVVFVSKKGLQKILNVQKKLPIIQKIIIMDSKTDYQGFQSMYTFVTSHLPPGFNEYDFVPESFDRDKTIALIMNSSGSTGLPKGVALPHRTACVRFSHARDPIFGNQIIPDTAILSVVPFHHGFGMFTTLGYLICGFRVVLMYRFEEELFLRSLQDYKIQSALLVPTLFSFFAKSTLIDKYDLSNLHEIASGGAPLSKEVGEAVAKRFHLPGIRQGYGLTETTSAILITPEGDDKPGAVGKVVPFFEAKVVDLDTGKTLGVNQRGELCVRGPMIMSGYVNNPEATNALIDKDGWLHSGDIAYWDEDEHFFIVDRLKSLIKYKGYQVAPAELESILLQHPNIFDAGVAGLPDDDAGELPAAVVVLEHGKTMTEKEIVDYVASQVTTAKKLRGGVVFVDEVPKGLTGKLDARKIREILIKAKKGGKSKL
Chain of Estrogen receptor beta (Homo sapiens) (Q92731 whole entry, looked up, the tested form may be a part): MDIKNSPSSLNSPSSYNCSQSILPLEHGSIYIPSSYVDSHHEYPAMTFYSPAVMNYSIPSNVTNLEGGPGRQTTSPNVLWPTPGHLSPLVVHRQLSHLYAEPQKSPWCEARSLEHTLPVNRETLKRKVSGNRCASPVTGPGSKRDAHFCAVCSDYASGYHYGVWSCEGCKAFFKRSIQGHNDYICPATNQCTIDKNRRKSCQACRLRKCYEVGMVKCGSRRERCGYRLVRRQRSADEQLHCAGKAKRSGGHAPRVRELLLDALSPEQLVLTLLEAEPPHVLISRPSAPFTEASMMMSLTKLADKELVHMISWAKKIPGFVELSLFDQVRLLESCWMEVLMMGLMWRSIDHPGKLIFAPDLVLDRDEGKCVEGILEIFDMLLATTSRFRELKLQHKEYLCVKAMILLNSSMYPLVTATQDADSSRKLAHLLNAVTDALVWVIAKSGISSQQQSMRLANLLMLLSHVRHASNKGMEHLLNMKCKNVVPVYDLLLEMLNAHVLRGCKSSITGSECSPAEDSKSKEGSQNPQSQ
Chain of GAL4 Transcription Factor (Internal Marker), GAL4 (gene 855828) (P04386 whole entry, looked up, the tested form may be a part): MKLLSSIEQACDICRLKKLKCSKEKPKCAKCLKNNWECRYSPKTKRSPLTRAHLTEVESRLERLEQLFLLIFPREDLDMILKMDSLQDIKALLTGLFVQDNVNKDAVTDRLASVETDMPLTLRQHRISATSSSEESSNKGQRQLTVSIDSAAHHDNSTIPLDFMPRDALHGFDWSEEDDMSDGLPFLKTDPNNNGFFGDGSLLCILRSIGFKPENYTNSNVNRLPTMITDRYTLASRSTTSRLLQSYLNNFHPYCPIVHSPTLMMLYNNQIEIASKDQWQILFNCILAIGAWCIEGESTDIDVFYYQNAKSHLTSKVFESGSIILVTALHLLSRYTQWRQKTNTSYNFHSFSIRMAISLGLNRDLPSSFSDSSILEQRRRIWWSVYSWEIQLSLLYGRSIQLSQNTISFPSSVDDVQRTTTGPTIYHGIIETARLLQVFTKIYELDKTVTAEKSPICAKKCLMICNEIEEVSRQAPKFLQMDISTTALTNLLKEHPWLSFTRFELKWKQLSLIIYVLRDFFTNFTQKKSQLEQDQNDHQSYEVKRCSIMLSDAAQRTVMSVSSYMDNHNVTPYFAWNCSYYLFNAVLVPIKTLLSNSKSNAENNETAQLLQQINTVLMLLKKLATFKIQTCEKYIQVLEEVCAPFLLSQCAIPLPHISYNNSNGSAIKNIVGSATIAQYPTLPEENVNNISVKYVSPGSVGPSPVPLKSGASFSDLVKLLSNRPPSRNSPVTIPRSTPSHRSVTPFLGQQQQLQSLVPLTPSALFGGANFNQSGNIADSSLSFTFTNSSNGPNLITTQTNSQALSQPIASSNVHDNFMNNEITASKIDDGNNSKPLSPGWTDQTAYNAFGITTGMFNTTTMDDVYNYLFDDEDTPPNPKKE
Chain of chicken Estrogen Receptor (ESR1), ESR1 (gene 396099) (P06212 whole entry, looked up, the tested form may be a part): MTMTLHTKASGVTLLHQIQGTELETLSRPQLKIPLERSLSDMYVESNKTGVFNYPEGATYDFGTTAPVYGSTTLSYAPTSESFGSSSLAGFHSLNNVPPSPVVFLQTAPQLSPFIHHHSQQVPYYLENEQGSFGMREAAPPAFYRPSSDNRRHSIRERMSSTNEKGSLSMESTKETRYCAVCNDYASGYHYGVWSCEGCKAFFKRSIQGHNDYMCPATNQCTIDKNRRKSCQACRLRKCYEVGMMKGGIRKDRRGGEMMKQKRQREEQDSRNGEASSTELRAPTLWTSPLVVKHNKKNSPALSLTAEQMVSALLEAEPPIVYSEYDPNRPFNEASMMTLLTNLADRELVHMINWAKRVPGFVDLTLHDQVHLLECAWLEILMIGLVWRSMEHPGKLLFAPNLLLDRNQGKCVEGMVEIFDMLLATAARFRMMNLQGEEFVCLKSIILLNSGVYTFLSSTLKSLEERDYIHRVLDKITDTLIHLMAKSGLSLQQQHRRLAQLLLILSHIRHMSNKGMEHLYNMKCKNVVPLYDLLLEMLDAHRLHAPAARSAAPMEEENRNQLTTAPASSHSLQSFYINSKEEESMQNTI

C[C@]12CC[C@@H]3c4ccc(O)cc4CC[C@H]3[C@@H]1C[C@@H](O)[C@@H]2O
active: [2] 14.3 nM | [3] 27.9 nM | [4] 1160 nM | [5] 27.9 nM | [6] 15.7 nM | [7] 22.7 nM | [8] 17.2 nM | [9] 10.5 nM
inactive: [1] | [10] | [11] | [12]

CCCCC(CC)C(=O)O (configuration not stated)
inactive: [4] | [13] | [14]

Cc1[nH]nc2c1N=C(c1ccccc1Cl)c1cc([N+](=O)[O-])ccc1N2
active: [1] 44600 nM | [4] 2040 nM | [14] 1990 nM

CCc1ccccc1O
inactive: [4] | [13]

OCC(CO)(CBr)CBr
inactive: [15] | [4] | [14]

CC(C)c1c(C(=O)Nc2ccccc2)c(-c2ccccc2)c(-c2ccc(F)cc2)n1CC[C@@H](O)C[C@@H](O)CC(=O)O
active: [4] 4960 nM | [13] 2910 nM

NCCN
inactive: [4] | [13]
